Compounds without any hit were thinned out: in the full panel of roughly 83,000, 20% have a hit.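 Treatment: one concentration, 48 hours, 96-well format. Scoring: percent growth, with anything below 10 considered active.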 Values without a mark were called inactive. Activity calls are given as the source filed them.

For the experiment, the system named is NCI/ADR-RES ovarian. In words: NCI-60 one-dose screen, 48 h (100 = growth as untreated, 0 = no growth, -100 = all killed). As to conditions: 10 µM unless noted. The method, then: Growth inhibition of the NCI/ADR-RES human […] tumor cell line is measured as a screen for anti-cancer activity. Cells are grown in 96 well plates and exposed to the test compound for 48 hours. Compounds are tested at a single concentration, which is 10^-5 M for most compounds. The reported endpoint is percent growth (GI% or GIPRCNT), where numbers from 0 - 100% represent growth inhibition, and numbers from -100% - 0 represent cell death. For example, a value of 40 represents 60% growth inhibition. A value of 0 means no net growth occurred over the course of the experiment. A value of -40 indicates 40% of cells at the beginning of the experiment died by the end of the experiment. A value of -100 means all cells are dead at the end of the experiment.
NCI-60 Human Tumor Cell Lines Screen was performed using the standard one-dose NCI protocol, which is described in more detail at https://dtp.cancer.gov/discovery_development/nci-60/default.htm.
Compounds with GIPRCNT values below 10 were considered active. Activity score was based on GIPRCNT using the following formula: […]
Score is 0 for GIPRCNT values of 100 or above, 50 for GIPRCNT values of 0, and 100 for GIPRCNT values of -100.
Take `CSc1ccc(OC(C)=O)cc1C`: the growth is 103%.

On to `O=C(O)c1ccccc1Oc1cc(-c2ccco2)nc(OCCBr)n1`, for which the growth is 105%.

Consider `O=c1c2c(=NCCN3CCCC3)cc3c(=O)n(CCCN4CCOCC4)c(=O)c4c(-c5ccc(CN6CCCC6)cc5)cc(c(O)n1CCCN1CCOCC1)c2c4-3`, for which the growth was -0.981% (active).

Turning to `CCOc1ccc(-c2cnnn2-c2nonc2-n2cccc2)cc1`, the growth is -5.39% (active).

As for `Cc1ccccc1-n1nnc(C(=O)Nc2nc(-c3ccccc3)c(-c3ccccc3)s2)c1C`, the growth is 84.3% [50 µM].

In the case of `O=C(Nc1ccc(F)cc1)c1ccc(C(=O)Nc2ccc(F)cc2)cc1`, the growth is 116%.

Take `Nc1ccccc1-c1n[nH]c(=O)[nH]c1=O`: the growth was 102%.

In the case of `COc1cc(-c2ccc3cc(OC)c(OC)c(OC)c3c2)cc(OC)c1OC`, the growth is 36.6%.

Regarding `CCOC(=O)c1c(Cl)c2c(n1Cc1ccc(OC)cc1)-c1oncc1CCC2`, the growth was 80.6%.

As for `COc1ccc(/C=N/OCC(O)CN2CCC(O)CC2)cc1OC1CCCC1` (stereo not given), the growth is 104%.

Consider `CC(=O)Nc1ccc(S(=O)(=O)N/N=C\c2ccc(Cl)c(Cl)c2)cc1`, for which the growth was 103%.

`CCN1CCN(C(=S)SCC(=O)Nc2nc3ccc(OC)cc3s2)CC1`: the growth was 99.6%.

In the case of `COc1cc(/C=C/c2cc(/C=C/c3ccc(O)c(OC)c3)n(-c3ccccc3)n2)ccc1O`, the growth is 3.18% (active).

For `COc1cc(C2=NN(c3ccc(S(N)(=O)=O)cc3)C(c3ccc(Cl)cc3)C2)cc(OC)c1OC` (stereo not given), the growth is 37.5%.

In the case of `O=C(Nc1ccc(Cl)c(Cl)c1)OCn1ncc2ccc([N+](=O)[O-])cc21`, the growth was 84.1%.

In the case of `COc1cc(/C=C2\C(=O)N(c3c(Cl)cccc3Cl)c3ccccc32)cc(OC)c1O`, the growth was 38.7%.

As for `COc1ccccc1-n1c(SCc2cc(OC)c(OC)c(OC)c2)nc2ccc(Cl)cc2c1=O`, the growth was 20.2%.

For `CC(C)(C)CC(C)(C)N(CSc1ccc(Cl)cc1)CSc1ccc(Cl)cc1`, the growth is 45.6%.

Regarding `COc1cc(OCc2cccc(-c3ccc(C(O)c4nccs4)cc3)c2C)cc(OC)c1C=O` (stereo not given), the growth is 58.1%.

Take `Cc1c(NCC(=O)Nc2nc3ccccc3[nH]2)c(=O)n(-c2ccccc2)n1C`: the growth is 101%.

Consider `Cn1c2ccccc2c2nn(C(=O)c3ccccc3)c(=O)nc21`, for which the growth is 110%.

As for `CCCCc1ccc(C(O)(CCN2CC3CCC(CC3)C2)c2ccccc2)cc1` (stereo not given), the growth was 98.3%.

As to `Cc1ccc2c(c1)c(Sc1ccc(C(=O)NO)cc1)c1n2CN(C)CC1`, the growth was 53.1%.

With `O=C1CCC(N2C(=O)c3cccc(NCCOCCOCCNC(=O)c4cc5c(o4)C(=O)c4ccccc4C5=O)c3C2=O)C(=O)N1` (stereo not given), the growth is 93.7%.

With `CCCCCCCC/C=C\CCCCCCCCOc1cccc(CC(=O)NCC[N+](C)(C)C)c1`, the growth was 103%.

Consider `O=C1C2CC3C(CC2C(=O)[N]1[Sn]([c]1ccccc1)([c]1ccccc1)[c]1ccccc1)C1(Cl)C(Cl)=C(Cl)C3(Cl)C1(Cl)Cl` (stereo not given), for which the growth was -55.5% (active).

On to `COc1cc2oc(-c3ccc(O)cc3)cc(=O)c2c(O)c1I`, for which the growth is 98%.

Take `O=C(Nc1ccccc1)Oc1cccc2cccnc12`: the growth was 78.5%.

With `O=C1CCC(N2Cc3c(C#CCCCNC(=O)c4cc5c(o4)C(=O)c4ccccc4C5=O)cccc3C2=O)C(=O)N1` (stereo not given), the growth is 89.6%.

For `CCCCNNC(=O)c1ccc(Br)cc1`, the growth is 23.5%.

Regarding `COc1ccc(-c2c3c(N)c4c(nc3nc3c2c(C)nn3-c2ccccc2)CCCC4)cc1`, the growth was 86.6%.

For `Nc1cc(Br)c(-c2nnc(CCC(=O)c3nc4ccccc4[nH]3)o2)c(Br)c1`, the growth was 89.6%.

With `COc1ccc(/C=C(\C#N)c2ccc(OC)cc2)cc1`, the growth was 4% (active).

With `Cc1cc(NS(=O)(=O)c2ccc(NC(=O)COc3ccc(-c4cc5ccccc5[nH]4)cc3)cc2)no1`, the growth is 9.15% (active).

With `O=c1oc2ccccc2cc1-c1csc(N=Nc2c(O)[nH]c3ccc(Cl)cc23)n1`, the growth was 105%.

Consider `Cn1c2c(cc(S(=O)(=O)c3ccccc3)c1=O)CCc1c-2cnn1-c1ccccc1Cl`, for which the growth was 113%.

On to `CCOC(=O)c1[nH]c2cc(Cl)ccc2c1[C@@H](C(=O)NC(C)(C)C)N(CC)C(=O)CCCCC#Cc1cccc2c1CN(C1CCC(=O)NC1=O)C2=O` (stereo not given in full), for which the growth was 16.8%.

Turning to `CC(=O)c1cc(C)c(OC(=O)c2ccccc2)c(C)c1`, the growth is 97.9%.

`CCCCc1ccc(NC(=O)C(F)(F)F)cc1`: the growth is 103%.

For `c1ccc(-c2n(Cc3ccc4ccccc4c3)c3ccccc3[n+]2Cc2ccc3ccccc3c2)cc1`, the growth was 46.4%.

(Values after PubChem BioAssay (NCI).)
